This is an account of results in PubChem BioAssay (NCATS).

Molecules are shown by their SMILES. Records with an inconclusive call do not appear. Unmarked numbers belong to inactive results. The source made the active and inactive calls. Calls come from the whole dose curve; as a rule, active = well fitted curve in the direction sought with a large enough effect; inconclusive = small, poorly fitted or top-dose-only effect, or another doubt; inactive = no such curve, though single readings can be large; an effect the other way counts as inactive or inconclusive.

In experiment [1] the target is Rap guanine nucleotide exchange factor 3 (Homo sapiens) (UniProt O95398). The experiment can be described thus: Confirmatory qHTS for agonist of cAMP-regulated guanine nucleotide exchange factor 3 (EPAC1) (AID 1645881).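 Note: EPAC1 catalysed release of BODIPY-GDP from Rap1B seen as fluorescence loss; 100% = effect of cAMP agonist control; nearly all actives have a fitted effect of over 75% in size.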
Experiment [2] concerns the target Rap guanine nucleotide exchange factor 4 (Homo sapiens) (UniProt Q8WZA2). Description: Confirmatory qHTS for agonist of cAMP-regulated guanine nucleotide exchange factor 4 (EPAC2) (AID 1645884;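 note: nucleotide exchange releases bodipy-GDP from Rap1 and this lowers its fluorescence; nearly all actives have a fitted effect of over 65% in size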; note: potency is the fitted concentration of half-maximal effect; for activation: % is set by controls: 0 for no effect and ±100 for the full control effect). (Quantitative high-throughput screening tests each substance at several concentrations.)
Experiment [3] shares this target. The experiment can be described thus: Confirmatory qHTS for antagonist of cAMP-regulated guanine nucleotide exchange factor 4 (EPAC2) (AID 1645885). For activity change, negative = inhibition: % is set by controls: 0 for no effect and ±100 for the full control effect. Note: nearly all actives have a fitted effect of over 25% in size. Note: potency is the fitted concentration of half-maximal effect.
Experiment [4] deals with Rap guanine nucleotide exchange factor 3 (Homo sapiens) (UniProt O95398). The experiment can be described thus: Counterscreen qHTS for antagonist of cAMP-regulated guanine nucleotide exchange factor 3 (EPAC1) (AID 1645888).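 Note: fluorescence loss as bound BODIPY-GDP is released from Rap1B; % of control where 0% means no effect.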 Put shortly: (§1)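 Rap1B-BODIPY-GDP 250 nM + GDP 50 uM; cpds 7-pt, final 9.74 nM–152 uM (activator mode) or from 7.32 nM upwards (inhibitor mode); RT; FI 480/540 nm at 5 and 30 min, then ± cAMP, reread.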
On the technique in general: The purpose of a counterscreen is to sort out artefacts and off-target activity.

For experiment [5] the target is unchanged. Description: Counterscreen qHTS for agonist of cAMP-regulated guanine nucleotide exchange factor 3 (EPAC1) (AID 1645889). Note: % of control where 0% means no effect; nearly all actives have a fitted effect of over 40% in size. In outline:
as §1

Rap guanine nucleotide exchange factor 4 (Homo sapiens), sequence (Q8WZA2 whole entry, looked up): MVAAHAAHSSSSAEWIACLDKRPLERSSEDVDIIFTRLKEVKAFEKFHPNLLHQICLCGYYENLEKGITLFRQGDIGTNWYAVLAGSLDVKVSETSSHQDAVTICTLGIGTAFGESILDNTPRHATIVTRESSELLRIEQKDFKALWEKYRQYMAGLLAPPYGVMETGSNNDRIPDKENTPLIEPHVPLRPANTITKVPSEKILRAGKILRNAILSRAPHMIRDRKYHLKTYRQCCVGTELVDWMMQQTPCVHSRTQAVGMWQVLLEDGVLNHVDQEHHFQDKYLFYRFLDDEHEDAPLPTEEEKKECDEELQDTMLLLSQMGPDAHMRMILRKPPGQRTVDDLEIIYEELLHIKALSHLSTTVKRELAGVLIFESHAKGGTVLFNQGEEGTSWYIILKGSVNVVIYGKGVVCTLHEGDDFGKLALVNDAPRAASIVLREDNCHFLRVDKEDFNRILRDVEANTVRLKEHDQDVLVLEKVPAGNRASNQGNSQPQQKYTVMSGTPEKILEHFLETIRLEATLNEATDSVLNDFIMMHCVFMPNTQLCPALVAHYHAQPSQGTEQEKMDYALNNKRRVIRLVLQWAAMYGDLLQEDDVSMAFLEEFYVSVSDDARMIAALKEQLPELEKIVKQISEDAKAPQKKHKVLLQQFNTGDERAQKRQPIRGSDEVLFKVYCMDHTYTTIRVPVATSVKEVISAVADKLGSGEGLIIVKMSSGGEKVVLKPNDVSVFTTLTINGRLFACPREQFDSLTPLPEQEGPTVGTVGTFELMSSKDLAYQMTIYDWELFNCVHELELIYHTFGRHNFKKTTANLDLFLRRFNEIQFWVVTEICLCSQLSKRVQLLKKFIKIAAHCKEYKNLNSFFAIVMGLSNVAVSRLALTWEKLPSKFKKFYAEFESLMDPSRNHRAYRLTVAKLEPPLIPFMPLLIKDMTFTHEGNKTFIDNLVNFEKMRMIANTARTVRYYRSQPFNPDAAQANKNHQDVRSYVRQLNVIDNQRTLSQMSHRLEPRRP
Rap guanine nucleotide exchange factor 3 (Homo sapiens), sequence (O95398 whole entry, looked up): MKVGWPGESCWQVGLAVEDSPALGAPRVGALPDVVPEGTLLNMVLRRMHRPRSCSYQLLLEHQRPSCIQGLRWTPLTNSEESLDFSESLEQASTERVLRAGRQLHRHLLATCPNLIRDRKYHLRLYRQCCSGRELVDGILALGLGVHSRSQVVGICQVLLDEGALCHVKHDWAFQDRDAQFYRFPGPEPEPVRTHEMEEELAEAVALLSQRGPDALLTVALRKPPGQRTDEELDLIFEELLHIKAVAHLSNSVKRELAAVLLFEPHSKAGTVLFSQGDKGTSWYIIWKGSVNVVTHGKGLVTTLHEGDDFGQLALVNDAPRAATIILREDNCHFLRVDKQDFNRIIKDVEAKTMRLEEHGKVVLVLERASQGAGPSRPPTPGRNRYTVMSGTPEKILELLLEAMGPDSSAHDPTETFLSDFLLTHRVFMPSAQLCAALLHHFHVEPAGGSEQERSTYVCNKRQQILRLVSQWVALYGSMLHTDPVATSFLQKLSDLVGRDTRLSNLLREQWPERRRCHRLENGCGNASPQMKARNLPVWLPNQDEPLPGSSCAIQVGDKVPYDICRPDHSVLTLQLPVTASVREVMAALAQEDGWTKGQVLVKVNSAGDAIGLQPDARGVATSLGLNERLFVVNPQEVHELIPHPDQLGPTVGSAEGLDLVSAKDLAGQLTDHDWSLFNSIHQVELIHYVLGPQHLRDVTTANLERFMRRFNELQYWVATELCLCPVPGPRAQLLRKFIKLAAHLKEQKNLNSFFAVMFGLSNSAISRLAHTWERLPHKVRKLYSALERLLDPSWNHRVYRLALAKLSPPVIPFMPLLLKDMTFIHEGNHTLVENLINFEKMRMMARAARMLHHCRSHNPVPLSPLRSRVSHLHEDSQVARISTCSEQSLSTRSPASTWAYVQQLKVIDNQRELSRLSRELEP

Turning to `CCCCCCn1nc(C(=O)OCC(=O)c2c(N)n(C)c(=O)n(C)c2=O)c2ccccc2c1=O`, the Potency result in experiment [1], in experiment [2], in experiment [3], in experiment [4] and in experiment [5] was “inactive” in each case.
Regarding `Cc1cccc(C(=O)c2c(N)sc3c2CCCC3)c1`, the Potency entry in experiment [1] and in experiment [3] was “inactive” in each case. Also, the activation was -0.129% [at 17.1 µM, percent relative to cAMP agonist control] in experiment [2] and 9.69% [at 30.8 µM] in experiment [5]. For the same compound, in experiment [4], the activity change, negative = inhibition is -3.46% [at 30.8 µM].
As for `O=C1NC(=O)/C(=C/c2ccc(-c3cc(C(=O)O)ccc3Cl)o2)S1`, the Potency entry in experiment [1] and in experiment [3] was “inactive” throughout. In addition, the activation in experiment [2] is 7.65% [at 17.1 µM, percent relative to cAMP agonist control]; in experiment [5] it was 8.4% [at 30.8 µM]. For the same compound, the activity change, negative = inhibition in experiment [4] is 4.91% [at 30.8 µM].
As for `COc1cccc(C(=O)Nc2nnc(S(=O)(=O)Nc3cccc(C)c3)s2)c1`, the Potency entry in experiment [1], in experiment [2], in experiment [3], in experiment [4] and in experiment [5] was “inactive” each time.
Turning to `CCOc1cc(-c2c(C#N)c(N)nc3c2CCCC3C)ccc1O` (stereo not given), the Potency entry in experiment [1], in experiment [3], in experiment [4] and in experiment [5] was “inactive” throughout. In addition, in experiment [2], the Potency was 0.398 µM (active).
Take `N#Cc1c(-c2ccc(F)cc2)cc(-c2ccccc2)nc1SCC(=O)NCC(=O)O`: the Potency result in experiment [1], in experiment [2], in experiment [4] and in experiment [5] was “inactive” in each case. The outcome in experiment [3] is “inactive [at 12.7 µM]”.
On to `O=C(CCC1N=C2c3ccccc3N=C(SCc3ccc(Cl)cc3)N2C1=O)NCc1cccs1` (stereo not given), for which the Potency result in experiment [1], in experiment [2], in experiment [3], in experiment [4] and in experiment [5] was “inactive” throughout.
Turning to `O=C(/C=C/c1ccco1)NC(=S)Nc1cccc(-c2nc3ccccc3o2)c1`, the Potency result in experiment [1] and in experiment [3] was “inactive” each time. In addition, the activation in experiment [2] was -2.07% [at 17.1 µM, percent relative to cAMP agonist control]; in experiment [5], 10.2% [at 30.8 µM]. In addition, the activity change, negative = inhibition in experiment [4] is -12.8% [at 30.8 µM].
`CCOc1cc(/C=C2/SC(=S)N(CC(=O)O)C2=O)ccc1OC(=O)c1cccs1`: the Potency result in experiment [1], in experiment [2], in experiment [3], in experiment [4] and in experiment [5] was “inactive” each time.
`CC(C)(C)C(=O)NC(Nc1cccc2cccnc12)C(Cl)(Cl)Cl` (stereo not given): the Potency entry in experiment [1] and in experiment [3] was “inactive” each time. For the same compound, the activation was 7.17% [at 17.1 µM, percent relative to cAMP agonist control] in experiment [2] and 21.1% [at 30.8 µM] in experiment [5]. Further, in experiment [4], the activity change, negative = inhibition is -6% [at 30.8 µM].
On to `O=C1/C(=C/c2cccc(F)c2)SC(=S)N1NS(=O)(=O)c1ccccc1`, for which the Potency entry in experiment [1], in experiment [2], in experiment [3], in experiment [4] and in experiment [5] was “inactive” in each case.
Regarding `CCOc1ccc(C(=O)N/N=C/c2cc(Cl)ccc2[N+](=O)[O-])cc1`, the Potency entry in experiment [1] and in experiment [3] was “inactive” in each case. Moreover, the activation is 3.37% [at 17.1 µM, percent relative to cAMP agonist control] in experiment [2] and 15.5% [at 30.8 µM] in experiment [5]. In addition, the activity change, negative = inhibition in experiment [4] was -12.2% [at 30.8 µM].
Take `COc1ccc(C(=O)Nc2ccccc2-c2nnn(CC(N)=O)n2)cc1`: the Potency result in experiment [1], in experiment [2], in experiment [3], in experiment [4] and in experiment [5] was “inactive” throughout.
Regarding `Cc1cc2oc(=O)c(CC(=O)O)c(C)c2c2occ(-c3ccccc3)c12`, the Potency result in experiment [1], in experiment [2], in experiment [3], in experiment [4] and in experiment [5] was “inactive” throughout.
`CCCn1nc([N+](=O)[O-])c(C(C#N)c2nc3ccccc3o2)c(Cl)c1=O` (stereo not given): the Potency entry in experiment [1], in experiment [2], in experiment [4] and in experiment [5] was “inactive” throughout. For the same compound, in experiment [3], the Potency is 37.9 µM (active).
In the case of `O=C(Nc1nc2ccccc2[nH]1)C1CCN(S(=O)(=O)c2cccs2)CC1`, the Potency result in experiment [1], in experiment [2], in experiment [3], in experiment [4] and in experiment [5] was “inactive” in each case.
`COc1cc(Cl)cc(/C=N\NC(=O)c2ccc3c(c2)OCO3)c1O`: the Potency entry in experiment [1], in experiment [2], in experiment [3], in experiment [4] and in experiment [5] was “inactive” in each case.
Turning to `CCN(CC)C(=O)CSc1nnc(-c2cccs2)n1Cc1ccco1`, the Potency entry in experiment [1], in experiment [2], in experiment [3], in experiment [4] and in experiment [5] was “inactive” throughout.
Consider `Cc1cccc(Cn2c(=O)oc3ccc(C)cc32)c1`, for which the Potency result in experiment [1] and in experiment [3] was “inactive” in each case. Besides, the activation in experiment [2] is 1.77% [at 17.1 µM, percent relative to cAMP agonist control]; in experiment [5], 19.6% [at 30.8 µM]. In addition, the activity change, negative = inhibition in experiment [4] was 0.42% [at 30.8 µM].
On to `O=[N+]([O-])c1cc2oc3c(c2c(C=NCc2ccncc2)c1O)CCCC3`, for which the Potency entry in experiment [1] and in experiment [3] was “inactive” in each case. Also, the activation was 1.74% [at 17.1 µM, percent relative to cAMP agonist control] in experiment [2] and 15.1% [at 30.8 µM] in experiment [5]. Also, in experiment [4], the activity change, negative = inhibition is -19.5% [at 30.8 µM].
